{"source": "paper PMC8384837", "about": "“Expanding the binding specificity for RNA recognition by a PUF domain”", "assay_in_all_cases": "yeast three-hybrid, YBZ-1, SC-Leu-His + 0.5 mM 3-AT, 4 days", "settings_in_all_cases": "tags: N-Gal4 AD-HA kept; label: inside an RPR1-promoter hybrid RNA with tandem MS2 sites; ssRNA", "key": {"[1]": {"target": "PUM1 PUF domain R5-KFK (Homo sapiens, UniProt Q14671 828-1176, C1007K;R1008F;Q1011K)", "outline": "(§1)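 The interaction score is the log change in how often each variant appears, from input to selection. Frequencies came from PCR-amplified, Illumina-sequenced repeat regions of Pumilio-1 PUF domain libraries grown in strain YBZ-1 (LexA–MS2 coat fusion, HIS3 reporter) alongside matching RNA elements. Input plates were SC-Leu and selection plates were SC-Leu-His + 0.5 mM 3-AT, each for four days, and the log2 calculation used a pseudocount of 1 where a variant was absent.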"}, "[2]": {"target": "PUM1 PUF domain R5-DFY (Homo sapiens, UniProt Q14671 828-1176, C1007D;R1008F;Q1011Y)", "outline": "as §1"}, "[3]": {"target": "PUM1 PUF domain R5-RNT (Homo sapiens, UniProt Q14671 828-1176, C1007R;R1008N;Q1011T)", "outline": "as §1"}, "[4]": {"target": "PUM1 PUF domain R1-RAT (Homo sapiens, UniProt Q14671 828-1176, S863R;R864A;Q867T)", "outline": "as §1"}, "[5]": {"target": "PUM1 PUF domain R1-NLR (Homo sapiens, UniProt Q14671 828-1176, S863N;R864L;Q867R)", "outline": "as §1"}, "[6]": {"target": "PUM1 PUF domain R8-RRQ (Homo sapiens, UniProt Q14671 828-1176, N1122R;Y1123R)", "outline": "as §1"}, "[7]": {"target": "PUM1 PUF domain R8-KRG (Homo sapiens, UniProt Q14671 828-1176, N1122K;Y1123R;Q1126G)", "outline": "as §1"}, "[8]": {"target": "PUM1 PUF domain R4-GPG (Homo sapiens, UniProt Q14671 828-1176, N971G;H972P;Q975G)", "outline": "as §1"}, "[9]": {"target": "T1, PUM1 PUF domain R6-TFG (Homo sapiens, UniProt Q14671 828-1176, N1043T;Y1044F;Q1047G)", "T1 sequence": "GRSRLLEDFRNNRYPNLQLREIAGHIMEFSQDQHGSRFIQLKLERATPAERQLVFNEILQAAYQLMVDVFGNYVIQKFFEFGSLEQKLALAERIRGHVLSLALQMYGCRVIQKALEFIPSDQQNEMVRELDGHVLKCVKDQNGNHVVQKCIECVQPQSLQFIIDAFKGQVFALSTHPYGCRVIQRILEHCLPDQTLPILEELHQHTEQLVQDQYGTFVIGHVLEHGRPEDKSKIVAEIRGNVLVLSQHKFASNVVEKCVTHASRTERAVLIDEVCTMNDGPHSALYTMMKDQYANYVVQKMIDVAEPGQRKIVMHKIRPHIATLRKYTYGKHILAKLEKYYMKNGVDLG", "outline": "as §1"}, "[10]": {"target": "PUM1 PUF domain R3-GRY (Homo sapiens, UniProt Q14671 828-1176, C935G;Q939Y)", "outline": "as §1"}}, "data": [{"sequence": "GGCUAGAACUAGUGGAUCCCCCGGCGCCCGGCGGCUCGAGCCCGGGUAAGUGUUAAUAGUCUGCAUGCCGCCGGGCGCCAUGCCUGCAGGUCGACUCUAGAAAACAUG", "values": [{"measurement": "binding signal", "setting": "[1]", "value": "5.11 log2 enrichment (interaction score)"}, {"measurement": "binding signal", "setting": "[2]", "value": "4.07 log2 enrichment (interaction score)"}, {"measurement": "binding signal", "setting": "[3]", "value": "3.11 log2 enrichment (interaction score)"}]}, {"sequence": "GGCUAGAACUAGUGGAUCCCCCGGCGCCCGGCGGCUCGAGCCCGGGUAAGUGUAAAUUGUCUGCAUGCCGCCGGGCGCCAUGCCUGCAGGUCGACUCUAGAAAACAUG", "values": [{"measurement": "binding signal", "setting": "[4]", "value": "3.04 log2 enrichment (interaction score)"}, {"measurement": "binding signal", "setting": "[5]", "value": "3.68 log2 enrichment (interaction score)"}]}, {"sequence": "GGCUAGAACUAGUGGAUCCCCCGGCGCCCGGCGGCUCGAGCCCGGGUAAGCGUAAAUAGUCUGCAUGCCGCCGGGCGCCAUGCCUGCAGGUCGACUCUAGAAAACAUG", "values": [{"measurement": "binding signal", "setting": "[6]", "value": "2.97 log2 enrichment (interaction score)"}, {"measurement": "binding signal", "setting": "[7]", "value": "4.19 log2 enrichment (interaction score)"}]}, {"sequence": "GGCUAGAACUAGUGGAUCCCCCGGCGCCCGGCGGCUCGAGCCCGGGUAAGUGUAAAUCGUCUGCAUGCCGCCGGGCGCCAUGCCUGCAGGUCGACUCUAGAAAACAUG", "values": [{"measurement": "binding signal", "setting": "[4]", "value": "4.37 log2 enrichment (interaction score)"}]}, {"sequence": "GGCUAGAACUAGUGGAUCCCCCGGCGCCCGGCGGCUCGAGCCCGGGUAAGUGUACAUAGUCUGCAUGCCGCCGGGCGCCAUGCCUGCAGGUCGACUCUAGAAAACAUG", "values": [{"measurement": "binding signal", "setting": "[8]", "value": "2.28 log2 enrichment (interaction score)"}]}, {"sequence": "GGCUAGAACUAGUGGAUCCCCCGGCGCCCGGCGGCUCGAGCCCGGGUAAGUGUAAAUAGUCUGCAUGCCGCCGGGCGCCAUGCCUGCAGGUCGACUCUAGAAAACAUG", "values": [{"measurement": "binding signal", "setting": "[9]", "value": "5.01 log2 enrichment (interaction score)"}, {"measurement": "binding signal", "setting": "[6]", "value": "1.1 log2 enrichment (interaction score)"}, {"measurement": "binding signal", "setting": "[8]", "value": "5.02 log2 enrichment (interaction score)"}, {"measurement": "binding signal", "setting": "[2]", "value": "2.71 log2 enrichment (interaction score)"}, {"measurement": "binding signal", "setting": "[3]", "value": "2.05 log2 enrichment (interaction score)"}, {"measurement": "binding signal", "setting": "[7]", "value": "1.8 log2 enrichment (interaction score)"}, {"measurement": "binding signal", "setting": "[10]", "value": "4.27 log2 enrichment (interaction score)"}]}, {"sequence": "GGCUAGAACUAGUGGAUCCCCCGGCGCCCGGCGGCUCGAGCCCGGGUAAGUGUAAAUGGUCUGCAUGCCGCCGGGCGCCAUGCCUGCAGGUCGACUCUAGAAAACAUG", "values": [{"measurement": "binding signal", "setting": "[4]", "value": "2.45 log2 enrichment (interaction score)"}]}, {"sequence": "GGCUAGAACUAGUGGAUCCCCCGGCGCCCGGCGGCUCGAGCCCGGGUAAGUGUCAAUAGUCUGCAUGCCGCCGGGCGCCAUGCCUGCAGGUCGACUCUAGAAAACAUG", "values": [{"measurement": "binding signal", "setting": "[3]", "value": "2.85 log2 enrichment (interaction score)"}]}, {"sequence": "GGCUAGAACUAGUGGAUCCCCCGGCGCCCGGCGGCUCGAGCCCGGGUAAGUGUAUAUAGUCUGCAUGCCGCCGGGCGCCAUGCCUGCAGGUCGACUCUAGAAAACAUG", "values": [{"measurement": "binding signal", "setting": "[8]", "value": "2.98 log2 enrichment (interaction score)"}]}]}
